Screening data deposited in PubChem by National Center for Advancing Translational Sciences (NCATS).
SMN2 splice up = enhancers of SMN2 splice variant expression | HEK293 SMN2-luciferase splicing reporter, luminescence, 30-36 h | Potency, µM (doses to about 46.1 µM), for inactives: top-dose activity change, positive = activation, hits mostly activators | 210,000 tested, 2.8% active; further: % of control where 0% means no effect; nearly all actives have a fitted effect of over 55% in size
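HEK293 cells carry an SMN2 minigene-luciferase reporter in which exon 7 inclusion puts luciferase in frame. Cells were seeded at 2000 cells/well, attached for 10-12 hours, then exposed to compounds for 30-36 hours at 37C before ONE-Glo luminescence.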
ELG1 genotox = inducers of genotoxicity in HEK293T ELG1-luciferase cells. HEK293T ELG1-luciferase reporter, luminescence, 16 h. Potency, µM (highest dose often 46 µM), for the others: top-dose activity change, positive = activation, usual class: activators. 330,000 tested, 1.3% active; further: % of control where 0% means no effect; nearly all actives have a fitted effect of over 60% in size
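ELG1-luciferase HEK293T cells, 2,000/well; compound pinned in; 16 hr, 37 °C, 5% CO2; ONE-Glo, 30 min RT; luminescence on CCD imager.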
Luc counter = counter-screen: inhibitors of Kinase-Glo firefly luciferase; AID 1379; 200,000 tested, 0.28% active; Potency, µM (top dose mostly 38.3 µM), for the others: at the highest dose activity change, negative = inhibition, hits mostly inhibitors; Kinase-Glo luciferase, ATP luminescence, 8 min; further: on the % scale 0 is the no-effect control and ±100 the full control effect; nearly all actives have a fitted effect of over 60% in size
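Luminescence was the read-out, taken after 8-minute incubation at ambient temperature. Luciferase turned over luciferin with 10 uM ATP in imidazole pH 7.2 buffer containing KCl, MgCl2, Tween 20 and BSA.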
FLuc modulator = firefly luciferase modulation, counter-screen for miR-21 project; P08659; purified FLuc, Km substrates, luminescence inhibition; Potency, µM (highest dose often 57.5 µM), for the others: at the highest dose activity change, negative = inhibition, most hits filed as inhibitors; 360,000 tested, 6.9% active; AID 588342;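 further: plate controls were vehicle for no effect and reference inhibitor for full effect; nearly all actives have a fitted effect of over 55% in size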
Target sequence (P08659 whole entry, looked up): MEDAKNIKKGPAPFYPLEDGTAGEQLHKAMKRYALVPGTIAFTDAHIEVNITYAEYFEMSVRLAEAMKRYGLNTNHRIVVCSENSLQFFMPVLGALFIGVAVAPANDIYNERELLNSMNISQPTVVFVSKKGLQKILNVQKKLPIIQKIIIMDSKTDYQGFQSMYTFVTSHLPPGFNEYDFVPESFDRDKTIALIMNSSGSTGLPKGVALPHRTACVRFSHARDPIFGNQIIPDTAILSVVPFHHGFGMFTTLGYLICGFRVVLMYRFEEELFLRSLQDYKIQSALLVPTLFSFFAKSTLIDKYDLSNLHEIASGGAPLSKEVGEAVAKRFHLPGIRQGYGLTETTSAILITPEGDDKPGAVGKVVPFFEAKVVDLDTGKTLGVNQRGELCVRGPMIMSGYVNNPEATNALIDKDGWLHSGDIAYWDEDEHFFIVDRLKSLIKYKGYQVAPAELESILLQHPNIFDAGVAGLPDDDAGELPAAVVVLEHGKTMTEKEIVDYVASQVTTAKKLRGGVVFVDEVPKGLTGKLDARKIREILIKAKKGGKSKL
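Purified P. pyralis luciferase (10nM final) with 10uM D-luciferin and 10uM ATP (Km levels) in 50mM Tris acetate pH 7.5, 10mM Mg acetate, 0.01% Tween-20, 0.05% BSA; qHTS 6-point titration, ~60 µM downward; luminescence read.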
NPC1 prom act = NPC1 promoter activation | Huh7 NPC1 promoter luciferase reporter, 24 h | Potency, µM (titrated, usually from 9.22 µM), for the others: top-dose activation, actives largely listed as activators | 320,000 tested, 2.4% active; further: % of control where 0% means no effect; nearly all actives have a fitted effect of over 60% in size
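Luminescence from an NPC1 promoter-driven luciferase reporter in stably transfected Huh7 cells was measured after 24 h compound treatment at 37 °C, followed by 10 min ambient incubation with luciferase detection reagent.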
Rab9 prom act = Rab9 promoter activation; Huh7 Rab9 promoter-luciferase reporter, luminescence, 24 h; Potency, µM (highest dose often 9.22 µM), inactives show at the top dose activation, negative = inhibition, actives largely listed as activators; 320,000 tested, 2.8% active; AID 485297; further: % of control where 0% means no effect; nearly all actives have a fitted effect of over 60% in size
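Quantitative HTS format; Huh7 Rab9-luciferase reporter cells (1500/well) receive compound 2 h post-plating, incubate 24 h at 37 °C, then get luciferase reagent for 10 min before luminescence reading.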
* marks the source's active call; other numbers are inactive results; [ ] = remark or other dose. Sampled rows, rich in hits. Any-hit rate of the full collection: about 7.5%. The call rests on the fitted dose curve; in most records, active means well fitted curve in the direction sought with a large enough effect; inconclusive means small, poorly fitted or top-dose-only effect, or another doubt; inactive means no such curve, though single readings can be large; an effect the other way counts as inactive or inconclusive. Potency means the concentration at half of the fitted maximal effect.

What do the screens show for `CN(C)c1ccc(-c2nc3ccccc3n2C)cc1`?
SMN2 splice up: 0.631µM*; ELG1 genotox: inconclusive; Luc counter: 10µM*; FLuc modulator: 0.269µM*; NPC1 prom act: 0.316µM*; Rab9 prom act: 0.224µM*

Results for CCCCC[C@H](O)/C=C/C1=C(C/C=C\CCCC(=O)O)C(=O)CC1 ?
SMN2 splice up: -3.8%; Luc counter: 2.5%

Results for CNS(=O)(=O)c1cccc(C(=O)OCC(=O)c2cc(C)n(CC3CCCO3)c2C)c1 (stereo not given) ?
ELG1 genotox: inconclusive; FLuc modulator: 1.35µM*; NPC1 prom act: 2.51µM*; Rab9 prom act: 2.82µM*

How did Cc1cc(C)c(OCC(=O)N(Cc2cccc(F)c2)Cc2ccco2)c(C)c1 do in these assays?
SMN2 splice up: -14.6%; FLuc modulator: -5.6%

How did COc1ccc2oc(-c3ccc(C)c(NC(=O)COc4cc(C)cc(C)c4)c3)nc2c1 do in these assays?
SMN2 splice up: 0.9%; FLuc modulator: -1.4%

What do the screens show for `O=C1C(C=Nc2ccccc2)=C(O)c2ccccc21`?
SMN2 splice up: 15.8µM*; ELG1 genotox: inconclusive; Luc counter: 12.6µM*; FLuc modulator: 0.536µM*; NPC1 prom act: 3.16µM*; Rab9 prom act: 1.58µM*

Results for C=CCc1cccc(/C=N/c2nc3ccccc3n2CC)c1O ?
SMN2 splice up: -11.1%; ELG1 genotox: 0.8%; Luc counter: 2.3%; FLuc modulator: 1.8%; NPC1 prom act: -0.4%; Rab9 prom act: 1.4%

What do the screens show for `COc1ccccc1-n1c(C)cc(/C=C2/C(=N)N3C(=NC2=O)SN=C3S(C)(=O)=O)c1C`?
SMN2 splice up: -13.5%; ELG1 genotox: inconclusive; Luc counter: -1.8%; FLuc modulator: 0.675µM*; NPC1 prom act: inconclusive; Rab9 prom act: inconclusive

What do the screens show for `CC(=O)Nc1ccc(S(=O)(=O)N(Cc2ccccc2)Cc2ccccc2)cc1`?
SMN2 splice up: -23.0%; FLuc modulator: inconclusive

What do the screens show for `COc1ccc(C(=O)Nc2cc(OC)cc(OC)c2)cc1`?
SMN2 splice up: 25.1µM*; ELG1 genotox: inconclusive; Luc counter: -29.7%; FLuc modulator: 4.78µM*; NPC1 prom act: 2µM*; Rab9 prom act: 1.78µM*

How did CN(C(=O)COC(=O)c1cccnc1Nc1ccccc1F)C1CCS(=O)(=O)C1 (stereo not given) do in these assays?
SMN2 splice up: -15.1%; ELG1 genotox: -0.3%; Luc counter: -21.2%; FLuc modulator: -0.8%; NPC1 prom act: -1.1%; Rab9 prom act: -0.9%

Results for NC(=O)Cc1ccc(Nc2nnc(-c3ccccc3)c3ccccc23)cc1 ?
SMN2 splice up: -0.5%; ELG1 genotox: 7.5%; Luc counter: -1.1%; FLuc modulator: 21.3µM*; NPC1 prom act: 6.2%; Rab9 prom act: 1.8%

What do the screens show for `Cc1ccc(C(=O)c2ccc(C(F)(F)F)cc2)cc1`?
ELG1 genotox: -2.0%; FLuc modulator: -1.1%; NPC1 prom act: -2.3%; Rab9 prom act: -1.8%

What do the screens show for `C=CCn1c(C)cc(-c2csc(NC(=O)C3=COCCO3)n2)c1C`?
ELG1 genotox: inconclusive; FLuc modulator: 9.53µM*; NPC1 prom act: 2.24µM*; Rab9 prom act: 1.58µM*

What do the screens show for `C[C@@H](O)CCC[C@H](O)/C=C/[C@H]1[C@H](O)CC(=O)[C@@H]1C/C=C\CCCC(=O)O`?
SMN2 splice up: 1.8%; Luc counter: 1.0%

What do the screens show for `COc1ccc(NC(=O)C2=C(C)Nc3ncnn3C2c2ccc[nH]2)cc1` (stereo not given)?
FLuc modulator: 4.9%

Results for CC(C)(C)c1ccc(Oc2ccc(NC(=O)c3ccccc3C(=O)O)cn2)cc1 ?
ELG1 genotox: -6.4%; FLuc modulator: 19µM*; NPC1 prom act: -0.7%; Rab9 prom act: -1.3%

How did CC(O)c1cccc(N=Cc2ccc3ccccc3c2O)c1 (stereo not given) do in these assays?
ELG1 genotox: -1.5%; FLuc modulator: 26.9µM*; NPC1 prom act: -5.5%; Rab9 prom act: 2.3%

What do the screens show for `CCC(C(=O)Nc1ccc(C(C)=O)cc1)n1cnc2nc3c(cc2c1=O)CCCC3` (stereo not given)?
FLuc modulator: 4.2%

How did CCOc1ccc(CN2C(=O)C(=O)c3cccc(C)c32)cc1OC do in these assays?
SMN2 splice up: 11.1%; FLuc modulator: 2.5%

Results for CCC(=O)Nc1ccc(-c2csc(C)n2)cc1 ?
SMN2 splice up: inconclusive; ELG1 genotox: inconclusive; Luc counter: 11.5%; FLuc modulator: 23.9µM*; NPC1 prom act: inconclusive; Rab9 prom act: inconclusive

What do the screens show for `COC(=O)c1cc(-c2ccc(C)o2)nc2ccccc12`?
SMN2 splice up: 4.4%; ELG1 genotox: -0.2%; Luc counter: -0.9%; FLuc modulator: 10.7µM*; NPC1 prom act: 4.2%; Rab9 prom act: 0.7%

How did C=CC(C)N1C(=O)S/C(=C\c2ccc(N3CCOCC3)cc2C)C1=O (stereo not given) do in these assays?
SMN2 splice up: -37.6%; ELG1 genotox: inconclusive; Luc counter: 1.3%; FLuc modulator: 10.7µM*; NPC1 prom act: inconclusive; Rab9 prom act: inconclusive

How did O=C(Nc1nc2ccc(F)cc2s1)Oc1ccccc1 do in these assays?
ELG1 genotox: 7.5%; FLuc modulator: -14.5%; NPC1 prom act: 1.5%; Rab9 prom act: -1.4%

Results for Cc1ccc(C)c(NC(c2ccccc2)c2nnc(-c3ccccc3F)o2)c1 (stereo not given) ?
SMN2 splice up: 23.1%; FLuc modulator: 15.1µM*

Results for COc1ccc(CNC(=O)C2CCCN(C(=O)c3cnn(-c4ccc(F)cc4)c3-n3cccc3)C2)cc1 (stereo not given) ?
FLuc modulator: 2.9%

What do the screens show for `O=C(CSc1nc2ccccc2o1)NCc1ccc2c(c1)OCO2`?
SMN2 splice up: inconclusive; ELG1 genotox: 20.6µM*; Luc counter: 6.9%; FLuc modulator: inconclusive; NPC1 prom act: -1.4%; Rab9 prom act: 3.5%

How did CCOc1ccc(/C=N/NC(=O)c2ccccc2NC(=O)c2ccc(OC)cc2)cc1 do in these assays?
SMN2 splice up: 119.1%; ELG1 genotox: 13.5%; Luc counter: inconclusive; FLuc modulator: 0.379µM*; NPC1 prom act: inconclusive; Rab9 prom act: inconclusive

What do the screens show for `CCCCOCCOCCOCc1cc2c(cc1CCC)OCO2`?
SMN2 splice up: 2.3%

How did CCCCOc1ccc(CSc2n[nH]c(C)n2)cc1 do in these assays?
SMN2 splice up: 17.8µM*; ELG1 genotox: 20.6µM*; Luc counter: 4.8%; FLuc modulator: inconclusive; NPC1 prom act: inconclusive; Rab9 prom act: inconclusive

How did CNS(=O)(=O)c1cccc(C(=O)OCC(=O)c2cc(C)n(-c3ccc4c(c3)OCO4)c2C)c1 do in these assays?
SMN2 splice up: -23.6%; ELG1 genotox: 11.1%; Luc counter: 2.4%; FLuc modulator: inconclusive; NPC1 prom act: -1.4%; Rab9 prom act: -2.8%
